PubChem BioAssay (NCATS)
Inconclusive results are not listed. Where a call stands in place of a potency, no number is given. The source made the active and inactive calls. The call rests on the fitted dose curve; in most records, active means well fitted cell-killing curve with a large enough effect; inconclusive means small, poorly fitted or top-dose-only effect; inactive means flat fitted curve, though single readings scatter.

What was measured:
[1] = Cell Viability - LYMP2-011 (AID 969); further: nearly all actives have a fitted effect of over 60% in size
Procedure, shortened: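 Cytotoxicity qHTS with ATP content as read-out: lymphoblastoid cells (2500/well) exposed to compound for 24 h at 37 C, then luciferase luminescence measured. Concentration-response data fitted with the standard Hill equation to give AC50.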

[2] = Cell Viability - LYMP2-013 (AID 970); further: nearly all actives have a fitted effect of over 55% in size
Procedure, shortened: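 qHTS cytotoxicity: ATP-dependent luminescence (CellTiter-Glo, 30 min room temperature) read after 24 h compound exposure at 37 C of 2500 LYMP2-013 lymphoblastoid cells per well. Concentration-response fitted with Hill equation to give AC50.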

[3] = Cell Viability - LYMP2-015 (AID 971); further: nearly all actives have a fitted effect of over 55% in size
Procedure, shortened: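 Cytotoxicity readout: decrease in intracellular ATP (CellTiter-Glo luminescence) in 2500 LYMP2-015 lymphoblastoid cells/well after 24 h compound exposure at 37 C. Concentration-response data fitted with the standard Hill equation to give AC50.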

[4] = Cell Viability - LYMP2-017 (AID 972); further: nearly all actives have a fitted effect of over 55% in size
Procedure, shortened: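 CellTiter-Glo luminescence (cellular ATP, 30 min RT) measured cytotoxicity after 24 hr compound treatment at 37 C. Cells were a human lymphoblastoid line, LYMP2-017, plated at 2500/well and incubated 5 hr first; concentration-response fitted with Hill equation for AC50.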

[5] = Cell Viability - LYMP2-019 (AID 973); further: nearly all actives have a fitted effect of over 55% in size
Procedure, shortened: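 AC50 values come from Hill-equation fits of luminescent intracellular ATP (CellTiter-Glo, 30 min, room temperature) following 24 h compound exposure at 37 C. Cells: LYMP2-019 lymphoblastoid line, 2500 per well, in complete culture medium.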

[6] = Cell Viability - LYMP2-021 (AID 974); further: nearly all actives have a fitted effect of over 55% in size
Procedure, shortened: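 AC50 values come from Hill-equation fits to CellTiter-Glo luminescence (ATP content), read after 24 hour compound exposure at 37 C of 2500 LYMP2-021 lymphoblastoid cells/well; tetraoctylammonium bromide as positive control.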

[7] = Cell Viability - LYMP2-023 (AID 975); further: nearly all actives have a fitted effect of over 55% in size
Procedure, shortened: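 Intracellular ATP, read by CellTiter-Glo luminescence, reports viability after 24 hr compound exposure at 37 C. 2500 lymphoblastoid cells/well (LYMP2-023) seeded 5 hr beforehand; Hill fits give AC50; positive control tetraoctylammonium bromide.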

[8] = Cell Viability - LYMP2-025 (AID 976)
Procedure, shortened: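 Cytotoxicity read as loss of intracellular ATP (luciferase luminescence) after 24 h compound treatment at 37 C. Uses LYMP2-025 lymphoblastoid cells in 1536-well format; Hill-equation modelling gives AC50; tetraoctylammonium bromide as positive control.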

[9] = Cell Viability - LYMP2-002 (AID 977)
Procedure, shortened: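 In this qHTS viability screen, 2500 human lymphoblastoid cells per well receive compound for 24 hr at 37 C, and luciferase-based ATP luminescence gives the viability signal. Tetraoctylammonium bromide serves as positive control.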

[10] = Cell Viability - LYMP2-006 (AID 978); further: nearly all actives have a fitted effect of over 60% in size
Procedure, shortened: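 Cells are seeded at 2500 per well and rested 5 hr at 37 C. Compounds are added across a concentration series for 24 hr at 37 C, after which ATP is quantified by luciferase luminescence.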

[11] = Cell Viability - LYMP2-007 (AID 979);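 further: cells exposed to compound for 24 h before reading; nearly all actives have a fitted effect of over 60% in size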
Procedure, shortened: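 AC50 values come from Hill-equation fits of luminescent intracellular ATP (CellTiter-Glo, 30 min, room temperature) following 24 h compound exposure at 37 C. Cells: LYMP2-007 lymphoblastoid line, 2500 per well, in complete culture medium.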

[12] = Cell Viability - LYMP2-008 (AID 980); further: nearly all actives have a fitted effect of over 60% in size
Procedure, shortened: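 Cytotoxicity determined from ATP-dependent luciferase luminescence (CellTiter-Glo) following 24 h compound exposure of human lymphoblastoid LYMP2-008 cells at 37 C. Concentration-response data fitted to the Hill equation to give AC50.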

[13] = Cell Viability - LYMP2-010 (AID 981); further: nearly all actives have a fitted effect of over 55% in size
Procedure, shortened: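 CellTiter-Glo ATP luminescence measured cytotoxicity after 24 h compound exposure at 37 C. LYMP2-010 cells were seeded at 2500/well, with tetraoctylammonium bromide as control; concentration-response curves gave AC50 values by the Hill equation.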

[14] = Cell Viability - LYMP2-012 (AID 982)
[15] = Cell Viability - LYMP2-014 (AID 983); further: nearly all actives have a fitted effect of over 50% in size
Procedure, shortened: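 Intracellular ATP loss, read by luciferase luminescence, measures acute cytotoxicity after 24 h compound exposure of lymphoblastoid LYMP2-014 cells (2500/well, 37 C). Concentration-response data fitted to the Hill equation for AC50.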

[16] = Cell Viability - LYMP2-016 (AID 984); further: nearly all actives have a fitted effect of over 55% in size
Procedure, shortened: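 Cells were seeded at 2500 per well and rested 5 hr before a 24 hr compound exposure at 37 C. Viability was then gauged as cellular ATP by luciferase luminescence, with AC50 values fitted to the Hill equation.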

[17] = Cell Viability - LYMP2-018 (AID 985); further: nearly all actives have a fitted effect of over 50% in size
Procedure, shortened: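 Viability read as CellTiter-Glo luminescence (cellular ATP) after 24 hr compound exposure at 37 C of 2500 LYMP2-018 lymphoblastoid cells/well, pre-plated 5 hr. Hill-equation modelling gave AC50.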

[18] = Cell Viability - LYMP2-020 (AID 986); further: nearly all actives have a fitted effect of over 55% in size
Procedure, shortened: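 Cytotoxicity in qHTS format: luminescent ATP readout from CellTiter-Glo after 24 h compound exposure at 37 C in complete medium. LYMP2-020 lymphoblastoid cells were seeded at 2500/well; concentration-response data fitted to the Hill equation for AC50.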

[19] = Cell Viability - LYMP2-022 (AID 987); further: nearly all actives have a fitted effect of over 55% in size
Procedure, shortened: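 Cytotoxicity read as decreased cellular ATP (CellTiter-Glo luminescence, 30 min room temperature) after 24 hours compound exposure of 2500 lymphoblastoid LYMP2-022 cells/well at 37 C. Concentration-response data fitted with standard Hill equation for AC50.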

[20] = Cell Viability - LYMP2-024 (AID 988); further: nearly all actives have a fitted effect of over 60% in size
Procedure, shortened: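 Cytotoxicity was taken as a decrease in ATP (CellTiter-Glo luminescence) after 24 hr compound exposure at 37 C of LYMP2-024 lymphoblastoid cells, 2500 cells/well. Concentration-response data were fitted to the Hill equation to give AC50.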
Potency means the concentration at half of the fitted maximal effect.

SMILES | Potency [1] | Potency [2] | Potency [3] | Potency [4] | Potency [5] | Potency [6] | Potency [7] | Potency [8] | Potency [9] | Potency [10] | Potency [11] | Potency [12] | Potency [13] | Potency [14] | Potency [15] | Potency [16] | Potency [17] | Potency [18] | Potency [19] | Potency [20]
O=C(O)C(Cl)Cl | inactive | inactive | inactive | inactive | inactive | inactive | inactive | inactive | inactive | inactive | inactive | inactive | inactive | inactive | inactive | inactive | inactive | inactive | inactive | inactive
CCCCCCCCc1ccc(O)cc1 | inactive | inactive | inactive | inactive | inactive | inactive | inactive | inactive | inactive | inactive | inactive | inactive | inactive | inactive | inactive | inactive | inactive | inactive | inactive | inactive
CC(=O)[O][Hg][c]1ccccc1 | 1 µM (active) | 631 nM (active) | 631 nM (active) | 631 nM (active) | 794 nM (active) | 794 nM (active) | 1.26 µM (active) | 1.26 µM (active) | 1.58 µM (active) | 1.58 µM (active) | 1 µM (active) | 1.26 µM (active) | 398 nM (active) | 501 nM (active) | 1.58 µM (active) | 1 µM (active) | 631 nM (active) | 794 nM (active) | 501 nM (active) | 501 nM (active)
O=S(=O)(c1ccc(Cl)cc1)c1ccc(Cl)cc1 | inactive | inactive | inactive | inactive | inactive | inactive | inactive | inactive | inactive | inactive | inactive | inactive | inactive | inactive | inactive | inactive | inactive | inactive | inactive | inactive
CN(C)NC(=O)CCC(=O)O | inactive | inactive | inactive | inactive | inactive | inactive | inactive | inactive | inactive | inactive | inactive | inactive | inactive | inactive | inactive | inactive | inactive | inactive | inactive | inactive
Nc1ccc(Cl)cc1 | inactive | inactive | inactive | inactive | inactive | inactive | inactive | inactive | inactive | inactive | inactive | inactive | inactive | inactive | inactive | inactive | inactive | inactive | inactive | inactive
CN(C)[C@@H]1C(=O)C(C(N)=O)=C(O)[C@@]2(O)C(=O)C3=C(O)c4c(O)cccc4[C@@](C)(O)[C@H]3[C@H](O)[C@@H]12 | inactive | inactive | inactive | inactive | inactive | inactive | inactive | inactive | inactive | inactive | inactive | inactive | inactive | inactive | inactive | inactive | inactive | inactive | inactive | inactive
O=[N+]([O-])c1cc([N+](=O)[O-])c2ccccc2c1 | inactive | inactive | inactive | inactive | inactive | inactive | inactive | inactive | inactive | inactive | inactive | inactive | inactive | inactive | inactive | inactive | inactive | inactive | inactive | inactive
O=C(O)COc1ccccc1 | inactive | inactive | inactive | inactive | inactive | inactive | inactive | inactive | inactive | inactive | inactive | inactive | inactive | inactive | inactive | inactive | inactive | inactive | inactive | inactive
Nc1ccc([N+](=O)[O-])cc1 | inactive | inactive | inactive | inactive | inactive | inactive | inactive | inactive | inactive | inactive | inactive | inactive | inactive | inactive | inactive | inactive | inactive | inactive | inactive | inactive
C1CCC(NC2CCCCC2)CC1 | inactive | inactive | inactive | inactive | inactive | inactive | inactive | inactive | inactive | inactive | inactive | inactive | inactive | inactive | inactive | inactive | inactive | inactive | inactive | inactive
COC(C)(C)CCCC(C)C/C=C/C(C)=C/C(=O)OC(C)C (configuration not stated) | inactive | inactive | inactive | inactive | inactive | inactive | inactive | inactive | inactive | inactive | inactive | inactive | inactive | inactive | inactive | inactive | inactive | inactive | inactive | inactive
O=[N+]([O-])c1c2ccccc2cc2ccccc12 | inactive | inactive | inactive | inactive | inactive | inactive | inactive | inactive | inactive | inactive | inactive | inactive | inactive | inactive | inactive | inactive | inactive | inactive | inactive | inactive
O=[N+]([O-])c1c(Cl)c(Cl)cc(Cl)c1Cl | inactive | inactive | inactive | inactive | inactive | inactive | inactive | inactive | inactive | inactive | inactive | inactive | inactive | inactive | inactive | inactive | inactive | inactive | inactive | inactive
CC(C)(O)C(=O)Nc1ccc([N+](=O)[O-])c(C(F)(F)F)c1 | inactive | inactive | inactive | inactive | inactive | inactive | inactive | inactive | inactive | inactive | inactive | inactive | inactive | inactive | inactive | inactive | inactive | inactive | – | inactive
c1cc2ccc3cccc4ccc(c1)c2c34 | inactive | inactive | inactive | inactive | inactive | inactive | inactive | inactive | inactive | inactive | inactive | inactive | inactive | inactive | inactive | inactive | inactive | inactive | inactive | inactive
CCOCCOC(C)=O | inactive | inactive | inactive | inactive | inactive | inactive | inactive | inactive | inactive | inactive | inactive | inactive | inactive | inactive | inactive | inactive | inactive | inactive | inactive | inactive
Cc1cc(O)ccc1Cl | inactive | inactive | inactive | inactive | inactive | inactive | inactive | inactive | inactive | inactive | inactive | inactive | inactive | inactive | inactive | inactive | inactive | inactive | inactive | inactive
CCCCOC(=O)c1ccccc1C(=O)OCc1ccccc1 | inactive | inactive | inactive | inactive | inactive | inactive | inactive | inactive | inactive | inactive | inactive | inactive | inactive | inactive | inactive | inactive | inactive | inactive | inactive | inactive
CCCCC(CC)COC(=O)c1ccccc1C(=O)OCC(CC)CCCC (configuration not stated) | inactive | inactive | inactive | inactive | inactive | inactive | inactive | inactive | inactive | inactive | inactive | inactive | inactive | inactive | inactive | inactive | inactive | inactive | inactive | inactive
OCCCBr | inactive | inactive | inactive | inactive | inactive | inactive | inactive | inactive | inactive | inactive | inactive | inactive | inactive | inactive | inactive | inactive | inactive | inactive | inactive | inactive
COc1ccc(C(c2ccc(OC)cc2)C(Cl)(Cl)Cl)cc1 | inactive | inactive | inactive | inactive | inactive | inactive | inactive | inactive | inactive | inactive | inactive | inactive | inactive | inactive | inactive | inactive | inactive | inactive | inactive | inactive
Nc1ccc(Cl)cc1N | inactive | inactive | – | inactive | inactive | inactive | inactive | inactive | inactive | inactive | inactive | inactive | inactive | inactive | inactive | inactive | inactive | inactive | – | inactive
Nc1ccc(Sc2ccc(N)cc2)cc1 | inactive | inactive | inactive | inactive | inactive | inactive | inactive | inactive | inactive | inactive | inactive | inactive | inactive | inactive | inactive | inactive | inactive | inactive | inactive | inactive
C=CC(=O)NCNC(=O)C=C | inactive | inactive | inactive | inactive | inactive | inactive | inactive | inactive | inactive | inactive | inactive | inactive | inactive | inactive | inactive | inactive | inactive | inactive | inactive | inactive
CCOP(=O)(NC(C)C)Oc1ccc(SC)c(C)c1 (configuration not stated) | inactive | inactive | inactive | inactive | inactive | inactive | inactive | inactive | inactive | inactive | inactive | inactive | inactive | inactive | inactive | inactive | inactive | inactive | inactive | inactive
